# Records with an inconclusive call do not appear. Where a call stands in place of a potency, no number is given. Activity calls are given as the source filed them. Unless noted, calls come from the whole dose curve; as a rule, active = well fitted curve in the direction sought with a large enough effect in the repeat runs; inconclusive = weak or mixed curves; inactive = no such curve, though single readings can be large; an effect the other way counts as inactive or inconclusive.
# How the values were obtained:
# [1] = qHTS assay to identify small molecule antagonists of the estrogen related receptor (ERR) signaling pathway - cell viability counter screen (AID 1224818); note: series mostly up to about 46 µM
# Procedure, shortened: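 Compounds dissolved in DMSO were applied to ERR cells seeded at 2,000 per well 6 h earlier. Cell viability followed 17.5 h later via 30-min CellTiter-Fluor fluorescence.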
# [2] = qHTS assay to identify small molecule antagonists of the estrogen related receptor (ERR) signaling pathway (AID 1224819;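 note: luminescence from an ERR-driven luciferase reporter measured with One-Glo reagent; series mostly up to about 46 µM; nearly all actives have a fitted effect of over 50% in size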)
# Procedure, shortened: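 Compounds dissolved in DMSO were pin-transferred onto ERR cells that had been plated 6 h earlier, and cells were then incubated 18 h at 37 C; signal was luciferase luminescence via One-Glo.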
# [3] = qHTS assay to identify small molecule agonists of the estrogen related receptor (ERR) signaling pathway (AID 1224820); note: potency is the fitted concentration of half-maximal effect
# Procedure, shortened: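 Luminescence readout (One-Glo, 30 min RT) from NTP-supplied ERR cell line exposed to compounds for 18 h at 37 C. Cells seeded 2,000 per well and pre-incubated 6 h before pin-tool compound transfer.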
# [4] = test system: estrogen-related receptor alpha (ERRalpha) with PGC-1alpha coactivator, human; test: qHTS assay to identify small molecule antagonists of the estrogen related receptor signaling pathway with the pleiotropic PPARgamma coactivator (PGC) (AID 1224821; calls by dose curve;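 note: series mostly up to about 46 µM; lower luminescence signal means antagonism of PGC/ERR signalling; nearly all actives have a fitted effect of over 50% in size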)
# Procedure, shortened: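 PGC/ERR reporter cells; 6 h pre-incubation 37 C/5% CO2; pin-tool compound in DMSO, 18 h 37 C; One-Glo added, 30 min RT; luminescence read. qHTS antagonist mode.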
# [5] = qHTS assay to identify small molecule antagonists of the estrogen related receptor signaling pathway with the pleiotropic PPARgamma coactivator (PGC) cell viability counter screen (AID 1224822; note: series mostly up to about 46 µM)
# Procedure, shortened: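 Counter screen for cell viability: PGC/ERR cells, 6 h pre-incubation after plating, 17.5 h compound exposure at 37 C, fluorescence from CellTiter-Fluor after 30 min.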
# [6] = qHTS assay to identify small molecule agonists of the retinoic acid receptor (RAR) signaling pathway (AID 1159553); note: potency is the fitted concentration of half-maximal effect
# Procedure, shortened: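 6 hr compound exposure (DMSO vehicle) of overnight-plated C3RL4 RARE-luc cells at 37 C; luminescence quantified after 30 min RT with luciferase reagent.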
# [7] = qHTS assay to identify small molecule antagonists of the estrogen related receptor (ERR) signaling pathway from Tox21 library - cell viability counter screen (AID 1224834); note: nearly all actives have a fitted effect of over 30% in size; note: potency is the fitted concentration of half-maximal effect
# Procedure, shortened: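 Seeded ERR cells were rested 6 h at 37 C/5% CO2 before compounds, positive and negative controls or DMSO were added. Incubation continued for 17.5 h, and viability was then quantified by CellTiter-Fluor fluorescence.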
# [8] = target: Luciferin 4-monooxygenase (Photinus pyralis) (UniProt P08659); test: qHTS assay to identify small molecule inhibitors of firefly luciferase (AID 1224835); note: nearly all actives have a fitted effect of over 25% in size; note: potency is the fitted concentration of half-maximal effect
# Chain of Luciferin 4-monooxygenase (Photinus pyralis) (P08659 whole entry, looked up): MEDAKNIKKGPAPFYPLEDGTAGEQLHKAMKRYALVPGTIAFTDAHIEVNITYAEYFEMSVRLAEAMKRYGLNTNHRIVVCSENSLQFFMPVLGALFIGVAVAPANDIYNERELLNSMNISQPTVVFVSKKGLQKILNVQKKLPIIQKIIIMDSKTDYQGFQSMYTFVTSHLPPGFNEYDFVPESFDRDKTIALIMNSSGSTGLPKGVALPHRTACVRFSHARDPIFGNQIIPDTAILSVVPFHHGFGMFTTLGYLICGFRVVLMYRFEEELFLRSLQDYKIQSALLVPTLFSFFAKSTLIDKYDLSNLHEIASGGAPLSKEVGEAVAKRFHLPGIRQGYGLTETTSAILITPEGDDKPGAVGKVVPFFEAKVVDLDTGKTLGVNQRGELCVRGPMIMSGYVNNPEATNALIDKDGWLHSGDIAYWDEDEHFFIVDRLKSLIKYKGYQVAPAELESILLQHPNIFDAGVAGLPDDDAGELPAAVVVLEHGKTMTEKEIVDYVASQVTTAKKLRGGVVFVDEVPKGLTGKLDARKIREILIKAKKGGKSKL
# Procedure, shortened: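 Biochemical qHTS: compounds run as interplate titrations against purified firefly enzyme, with D-luciferin and ATP each at its KM concentration. Light output recorded by CCD imaging.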
# [9] = qHTS assay to identify small molecule agonists of the constitutive androstane receptor (CAR) signaling pathway - cell viability counter screen (AID 1224836); note: series mostly up to about 92 µM; nearly all actives have a fitted effect of over 45% in size
# Procedure, shortened: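 Multiplexed viability check: HepG2-CYP2B6-hCAR cells, 15-point compound dosing, 0.75 uM PK11195 final, 23 h at 37 C, CellTiter-Fluor fluorescence.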
# [10] = target: Nuclear receptor subfamily 1 group I member 3 (Homo sapiens) (UniProt Q14994); test: qHTS assay to identify small molecule antagonists of the constitutive androstane receptor (CAR) signaling pathway (AID 1224838);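 note: HepG2 cells stably expressing hCAR with CYP2B6 luciferase reporter stimulated by CITCO; nearly all actives have a fitted effect of over 40% in size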
# Chain of Nuclear receptor subfamily 1 group I member 3 (Homo sapiens) (Q14994 whole entry, looked up): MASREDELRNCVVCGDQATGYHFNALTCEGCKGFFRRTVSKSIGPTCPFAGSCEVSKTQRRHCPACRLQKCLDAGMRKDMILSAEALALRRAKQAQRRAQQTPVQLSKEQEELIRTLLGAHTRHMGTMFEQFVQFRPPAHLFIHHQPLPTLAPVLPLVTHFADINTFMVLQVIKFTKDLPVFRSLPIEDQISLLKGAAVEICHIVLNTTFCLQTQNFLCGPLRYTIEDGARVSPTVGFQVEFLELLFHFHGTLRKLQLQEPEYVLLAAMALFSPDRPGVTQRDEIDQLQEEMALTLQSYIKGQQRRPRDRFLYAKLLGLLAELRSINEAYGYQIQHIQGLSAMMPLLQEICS
# Procedure, shortened: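 Human hepatoma HepG2 cells expressing hCAR and a CYP2B6 promoter (2.2 kb) luciferase construct; compound titration (15 points) with 50 nM CITCO final, 24 h at 37 C/5% CO2; luminescence via ONE-Glo after 30 min at room temperature.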
# [11] = qHTS assay to identify small molecule antagonists of the estrogen related receptor signaling pathway with the pleiotropic PPARgamma coactivator (PGC) from Tox21 10K library - cell viability counter screen (AID 1224840; active = well fitted cell-killing curve with a large enough effect in the repeat runs, not every such curve was filed as active; note: nearly all actives have a fitted effect of over 40% in size)
# Procedure, shortened: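 Seeded PGC/ERR cells (2,000/well, 6 h, 37 C/5% CO2) get compound by pin tool; 17.5 h incubation at 37 C; CellTiter-Fluor added, 30 min, fluorescence measured.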
# [12] = qHTS assay to identify small molecule antagonists of the estrogen related receptor signaling pathway with the pleiotropic PPARgamma coactivator (PGC) from Tox21 10K library (AID 1224841; call rule not given here; note: actives are mostly falling curves and most rising ones were filed inactive; nearly all actives have a fitted effect of over 50% in size; note: potency is the fitted concentration of half-maximal effect)
# Procedure, shortened: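 Test chemicals dissolved in DMSO were applied to pre-incubated (6 h) PGC/ERR cells at 2,000 cells/well for an 18 h, 37 C treatment; reporter luminescence was then read using One-Glo.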
# [13] = qHTS assay to identify small molecule agonists of the estrogen related receptor signaling pathway with the pleiotropic PPARgamma coactivator (PGC) from Tox21 10K library (AID 1224842); note: nearly all actives have a fitted effect of over 15% in size
# Procedure, shortened: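 PGC/ERR reporter cell line, 2,000 cells per well, incubated 6 h at 37 C before 23 nL compound in DMSO was added. After 18 h at 37 C, One-Glo luminescence read following 30 min at room temperature.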
# [14] = qHTS assay to identify small molecule agonists of H2AX (AID 1224845; active = well fitted activation curve with a large enough effect in the signal ratio in the repeat runs, not every such curve was filed as active; the % refers to the signal ratio)
# Procedure, shortened: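 Wild-type CHO-K1 cells, plated overnight, exposed 3hr at 37C to 15 concentrations (0.76% DMSO final). Lysed, then HTRF anti-pH2AX (S139) cryptate and anti-H2AX-d2 antibodies, 24 hr room temperature; 665/620 nm emission read.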
# [15] = qHTS assay to identify small molecule antagonists of the constitutive androstane receptor (CAR) signaling pathway - cell viability counter screen (AID 1224837); note: series mostly up to about 92 µM; nearly all actives have a fitted effect of over 45% in size
# Procedure, shortened: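 To flag cytotoxic false antagonists, HepG2 hCAR/CYP2B6-2.2kb cells were treated 23 hr with 15-concentration compound series and 50 nM CITCO at 37 C/5% CO2; CellTiter-Fluor fluorescence was the measured end point.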
# [16] = qHTS assay to identify small molecule agonists of the hypoxia (HIF-1) signaling pathway - cell viability counter screen (AID 1224844; calls by dose curve; note: nearly all actives have a fitted effect of over 50% in size; note: potency is the fitted concentration of half-maximal effect)
# Procedure, shortened: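 HRE-bla ME-180; 0.5% dFBS; cpd 17 h, 37C, 5% CO2; CellTiter-Glo lum., 30 min RT, post-FRET read, same wells.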
# [17] = target: Nuclear receptor subfamily 1 group I member 3 (Homo sapiens) (UniProt Q14994); test: qHTS assay to identify small molecule agonists of the constitutive androstane receptor (CAR) signaling pathway (AID 1224839); note: nearly all actives have a fitted effect of over 15% in size; note: potency is the fitted concentration of half-maximal effect;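 for activation: HepG2 cells stably carrying human CAR and a CYP2B6 luciferase reporter; series mostly up to about 92 µM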
# Procedure, shortened: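 Using human hepatoma HepG2 cells engineered with hCAR and a CYP2B6-2.2kb reporter, 15-concentration compound series were incubated 24 h alongside PK11195 at 0.75 uM final, with luminescence quantified afterwards.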
smiles,measurement,setting,value
CN1CCc2cc(NC(=O)Nc3cccnc3)ccc21,Potency,[1],inactive
same,Potency,[2],inactive
same,Potency,[3],9.08 µM (active)
same,Potency,[4],inactive
same,Potency,[5],inactive
CC(=O)N[C@H](C(=O)O)C(C)(C)SN=O,Potency,[1],inactive
same,Potency,[2],inactive
same,Potency,[3],inactive
same,Potency,[4],inactive
same,Potency,[5],inactive
CNCC[C@H](Oc1ccc(C(F)(F)F)cc1)c1ccccc1,Potency,[1],inactive
CNCCC=C1c2ccccc2CCc2ccccc21,Potency,[1],inactive
same,Potency,[2],inactive
same,Potency,[3],inactive
same,Potency,[4],inactive
same,Potency,[5],inactive
O=[N+]([O-])c1cccc2cn[nH]c12,Potency,[1],inactive
same,Potency,[2],inactive
same,Potency,[3],inactive
same,Potency,[4],inactive
same,Potency,[5],inactive
CC(N)=NCCCC[C@@H](N)C(=O)O,Potency,[1],inactive
same,Potency,[2],inactive
same,Potency,[3],inactive
same,Potency,[4],inactive
same,Potency,[5],inactive
Nc1ccc(-c2nc3ccc(-c4nc5ccc(N)cc5[nH]4)cc3[nH]2)cc1,Potency,[1],inactive
same,Potency,[2],inactive
same,Potency,[3],inactive
same,Potency,[4],inactive
same,Potency,[5],inactive
Oc1ccc(Cl)cc1C1CCCC1,Potency,[6],inactive
same,Potency,[7],inactive
same,Potency,[8],inactive
same,Potency,[9],inactive
same,Potency,[10],inactive
same,Potency,[11],inactive
same,Potency,[12],inactive
same,Potency,[13],inactive
same,Potency,[14],inactive
Oc1cc2c(cc1O)C(c1ccccc1)CNCC2 (centres undefined),Potency,[1],inactive
same,Potency,[2],inactive
same,Potency,[3],inactive
O=C(N[C@H](CO)[C@H](O)c1ccc([N+](=O)[O-])cc1)C(Cl)Cl,Potency,[6],inactive
same,Potency,[1],inactive
same,Potency,[5],inactive
same,Potency,[7],inactive
same,Potency,[8],inactive
same,Potency,[9],inactive
same,Potency,[15],inactive
same,Potency,[10],inactive
same,Potency,[11],inactive
same,Potency,[16],inactive
same,Potency,[14],inactive
CC1=C(/C=C/C(C)=C/C=C/C(C)=C\C(=O)O)C(C)(C)CCC1,Potency,[6],0.0194 µM (active)
same,Potency,[1],inactive
same,Potency,[5],inactive
same,Potency,[7],inactive
same,Potency,[8],63.5 µM (active)
same,Potency,[9],inactive
same,Potency,[10],inactive
same,Potency,[17],27.4 µM (active)
same,Potency,[11],inactive
same,Potency,[16],34.8 µM (active)
same,Potency,[14],inactive
CCOC(=O)C(C)Oc1cccc2c(=O)n(CC(=O)Nc3ccc4c(c3)OCCO4)ccc12 (centres undefined),Potency,[1],inactive
same,Potency,[2],inactive
same,Potency,[3],inactive
same,Potency,[4],inactive
same,Potency,[5],inactive
CCCCCCCCCCCCCCCCCCNC(=O)OC1CCN(C(=O)OC[C@H](COC(=O)N(Cc2cccc[n+]2CC)C(=O)c2ccccc2OC)OC)CC1,Potency,[6],inactive
same,Potency,[7],26.6 µM (active)
same,Potency,[8],inactive
same,Potency,[9],inactive
same,Potency,[10],inactive
same,Potency,[17],inactive
same,Potency,[12],11.9 µM (active)
same,Potency,[13],inactive
same,Potency,[14],inactive
CCCCCC[C@@H]([C@@H](C)O)n1cnc2c(N)ncnc21,Potency,[1],inactive
same,Potency,[2],inactive
same,Potency,[3],inactive
same,Potency,[4],inactive
same,Potency,[5],inactive
CSc1nc(N)c2ncn([C@@H]3O[C@H](COP(=O)(O)OP(=O)(O)O)C(O)[C@H]3O)c2n1 (some centres undefined),Potency,[1],inactive
same,Potency,[2],inactive
same,Potency,[3],inactive
same,Potency,[4],inactive
same,Potency,[5],inactive
